Screening results as filed in PubChem.
VACV Venus inh: qHTS for Stage-Specific Inhibitors of Vaccinia Orthopoxvirus: Venus Reporter Primary qHTS. Vaccinia virus Venus reporter expression, fluorescence. Potency, µM (top dose mostly 36.5 µM), hits mostly inhibitors. 330,000 compounds, 0.46% hits; calls by dose curve; tested in A549 cells; also: nearly all actives have a fitted effect of over 30% in size
Marburg entry inh: qHTS for inhibitors of binding or entry into cells for Marburg Virus; Potency, µM (top dose mostly 37.8 µM), hits mostly inhibitors; Marburg virus pseudotyped entry inhibition, cell reporter; 300,000 compounds, 1.8% hits; calls by dose curve; tested in HEK293 cells
Lassa entry inh: qHTS for Inhibitors of binding or entry into cells for Lassa Virus | Lassa virus pseudotype entry inhibition, cell reporter | Potency, µM (titrated, usually from 37.9 µM), actives largely listed as inhibitors | 300,000 compounds, 1.2% hits; calls by dose curve; tested in HEK293 cells; also: nearly all actives have a fitted effect of over 50% in size
FMDV antiviral: High Throughput Screening for Foot and Mouth Disease Virus Antivirals; FMDV antiviral cell-based qHTS; Potency, µM (titrated, usually from 57.9 µM), most hits filed as inhibitors; 410,000 compounds, 1.2% hits; calls by dose curve; tested in HEK293T cells; also: read-out not given here; nearly all actives have a fitted effect of over 45% in size
HCMV inh: qHTS Assay for inhibitors of the human cytomegalovirus (HCMV); 410,000 compounds, 4.5% hits; HFF cells, HCMV-luciferase reporter, 72 h; hits give low values; activity change, negative = inhibition, % at 57.5 µM; AID 1259415, 2018; in the data active = activity change below about -60%; inconclusive = no clear call, values can overlap the other calls; inactive = above about -39%
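After 16 h attachment at 37C, HFF cells received test compound and HCMV-luciferase (1 PFU/cell); reporter luminescence read 72 h later, data normalized against buffer-only and known inhibitor Salinomycin.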
Vaccinia mCherry: qHTS for Stage-Specific Inhibitors of Vaccinia Orthopoxvirus: mCherry Reporter Primary qHTS; Vaccinia virus mCherry reporter infection, fluorescence; Potency, µM (titrated, usually from 36.5 µM), usual class: inhibitors; 310,000 compounds, 0.63% hits; calls by dose curve; tested in A549 cells; also: nearly all actives have a fitted effect of over 35% in size
Each line names hits and unclear results; the compound was inactive in the other large screens; ! = not confirmed by another sample. Rows were chosen to be rich in hits. Some 6.5% of all compounds tested hit in one or more screens of this group.

CCN(CC)CCN1C(=O)C(=O)/C(=C(/O)c2c(C)[nH]c(C(=O)OC)c2C)[C@@H]1c1cccc(OC)c1	none (no result: VACV Venus inh, Lassa entry inh, FMDV antiviral, HCMV inh, Vaccinia mCherry)
O=C(Nc1cnns1)Oc1ccccc1	none (no result: Marburg entry inh, Lassa entry inh)
O=S(=O)(c1ccc(Br)cc1)N1CCN(c2nc(-c3cccs3)nc3ccccc23)CC1	none (no result: Marburg entry inh, Lassa entry inh, FMDV antiviral, HCMV inh)
Cc1cccc2sc(N(CCCN(C)C)C(=O)c3ccc(S(=O)(=O)N4CCc5ccccc5C4)cc3)nc12	Marburg entry inh inconclusive, Lassa entry inh inconclusive, HCMV inh -99.6, Vaccinia mCherry inconclusive
Cc1cccc(NS(=O)(=O)Cc2ccccc2)n1	none (no result: Vaccinia mCherry)
CC(C)C[C@@H](CN1CCCC1CN1C(=S)NC[C@@H]1Cc1ccc(O)cc1)N1C[C@H](Cc2ccc(O)cc2)N(CC2CCCCC2)C1=S (some centres not stated)	VACV Venus inh 10µM, FMDV antiviral inconclusive, HCMV inh -98, Vaccinia mCherry inconclusive (no result: Marburg entry inh, Lassa entry inh)
COc1ccc(/C=C/C(=O)c2cc(Br)ccc2OC(=O)c2ccco2)cc1OC	Marburg entry inh 5.8µM!, Lassa entry inh inconclusive
O=C(Cn1nc2ccccc2n1)N/N=C/c1cc([N+](=O)[O-])ccc1O	Marburg entry inh 10µM, Lassa entry inh inconclusive
Cn1c(=O)n(CC(=O)O)c(=O)c2c1nc1n2CCCN1CCc1ccccc1	none (no result: VACV Venus inh, Marburg entry inh, Lassa entry inh, Vaccinia mCherry)
COC(=O)c1c(-c2ccccc2)noc1C	HCMV inh -76
CCOc1ccc2nc(NC(=O)C(NS(=O)(=O)c3cccc4nsnc34)C(C)C)sc2c1 (configuration not stated)	VACV Venus inh inconclusive, Vaccinia mCherry 7.94µM (no result: Lassa entry inh)
CNc1c2cccc(C)c2nc2c(C(=O)NCCN(C)C)cccc12	VACV Venus inh 2.2µM, Marburg entry inh inconclusive, Lassa entry inh inconclusive, FMDV antiviral inconclusive, HCMV inh -100, Vaccinia mCherry 2.2µM
O=C(N/N=C/c1cc([N+](=O)[O-])ccc1O)c1ccc(COc2ccc3c(c2)CCC3)o1	Marburg entry inh inconclusive, Lassa entry inh inconclusive, FMDV antiviral inconclusive, HCMV inh -96, Vaccinia mCherry inconclusive
Cc1ccc(C)n1C1C(=O)N(Cc2ccc(C(F)(F)F)cc2)c2ccc(OC(F)(F)F)cc21 (configuration not stated)	none (no result: VACV Venus inh, Marburg entry inh, Lassa entry inh, FMDV antiviral, Vaccinia mCherry)
COc1cc(/C=C(\C#N)c2nc3ccccc3[nH]2)cc(Cl)c1OCc1ccccc1Cl	Marburg entry inh inconclusive, FMDV antiviral inconclusive, HCMV inh -80
CC(C)c1ccc(NC(=O)Nc2nc(C(N)C3CCCCC3)cs2)cc1 (configuration not stated)	VACV Venus inh inconclusive, FMDV antiviral inconclusive, HCMV inh -101 (no result: Marburg entry inh, Lassa entry inh)
COc1ccc(C(=O)Nc2ccc(C)cc2C(=O)c2ccccc2)c(OC)c1	FMDV antiviral inconclusive, HCMV inh inconclusive
COc1ccc(/C(C)=N/NC(=O)CNC(=O)COc2ccccc2)c(OC)c1	none
NS(=O)(=O)c1ccc(CCNC(=O)Nc2ccc(Cl)c(Cl)c2)cc1	Marburg entry inh inconclusive, FMDV antiviral 25.1µM, HCMV inh inconclusive (no result: VACV Venus inh, Vaccinia mCherry)
CCNc1ncc2nc(CCc3ccccc3)c(=O)n(C)c2n1	none (no result: VACV Venus inh, Marburg entry inh, Lassa entry inh, HCMV inh, Vaccinia mCherry)
COc1cc(NC(=O)c2cccs2)ccc1NC(=O)Cc1ccccc1	none
CCOC(=O)[C@@H]1[C@H]2COc3cc(OC)ccc3[C@H]2N2C(=O)N(c3ccc(C(F)(F)F)cc3)C(=O)[C@]12C	VACV Venus inh inconclusive, FMDV antiviral inconclusive, HCMV inh -87.5 (no result: Marburg entry inh, Lassa entry inh)
COc1ccccc1C(=O)NC(=O)Nc1cccc(Cl)c1	none (no result: VACV Venus inh, Marburg entry inh, Lassa entry inh, Vaccinia mCherry)
COc1cccc(N(C(=O)Cn2nnc(-c3ccc(C)cc3)n2)C(C(=O)NC(C)(C)C)c2c[nH]c3ccccc23)c1 (configuration not stated)	Marburg entry inh inconclusive, Lassa entry inh inconclusive, HCMV inh -66 (no result: VACV Venus inh, Vaccinia mCherry)
COc1ccc(-n2c3c(cc(C(=O)N4CCCCC4)c2=O)C(=O)CC(C)(C)C3)cc1	VACV Venus inh 14µM, Lassa entry inh inconclusive, Vaccinia mCherry inconclusive
O=C(O)CSc1ncnc2scc(-c3ccccc3)c12	none
Cc1cc([N+](=O)[O-])nn1CC(=O)Nc1ccc(Cl)cn1	HCMV inh -60
Cn1c(=O)n(CCc2ccccc2)c(=O)c2c1nc1n2CCCN1Cc1ccccc1	Marburg entry inh inconclusive, Lassa entry inh 16µM, FMDV antiviral 20µM (no result: Vaccinia mCherry)
CC(=O)Nc1ccc2c(CSc3nnc(-c4cccnc4)n3-c3ccc(C)cc3C)cc(=O)oc2c1	Lassa entry inh inconclusive
